Test results reported in PubChem BioAssay AID1445 (SRMLSC, 2008).
Among all 220,000 compounds or so, about 910 (0.41%) were called active. This excerpt belongs to a sample that is enriched for actives. Results with a measured potency or affinity are listed apart. Values without a mark were called inactive.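 Rule for the calls: active = primary inhibition above the hit cutoff, then over 50% inhibition at one or more dose response concentrations (cut at about 23% in these data, passing the limit was not always enough); inconclusive = conflicting primary data, or primary hits not chosen for dose response; inactive = low primary inhibition, or under 50% at every dose.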

These molecules were tested against Aminopeptidase N (Plasmodium falciparum (isolate 3D7)) (UniProt O96935) (assay: malaria alanyl aminopeptidase activity blockers – biochemical, fluorogenic H-Leu-NHMec substrate, 1536-well (AID 1445;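 note: plate controls were DMSO full reaction for no effect and no enzyme background for full effect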)). Details: recombinant M1AAP, H-Leu-NHMec fluorogenic kinetic assay; at 30 µM, hits give high values unless noted.
Aminopeptidase N (Plasmodium falciparum (isolate 3D7)), sequence (O96935 whole entry, looked up): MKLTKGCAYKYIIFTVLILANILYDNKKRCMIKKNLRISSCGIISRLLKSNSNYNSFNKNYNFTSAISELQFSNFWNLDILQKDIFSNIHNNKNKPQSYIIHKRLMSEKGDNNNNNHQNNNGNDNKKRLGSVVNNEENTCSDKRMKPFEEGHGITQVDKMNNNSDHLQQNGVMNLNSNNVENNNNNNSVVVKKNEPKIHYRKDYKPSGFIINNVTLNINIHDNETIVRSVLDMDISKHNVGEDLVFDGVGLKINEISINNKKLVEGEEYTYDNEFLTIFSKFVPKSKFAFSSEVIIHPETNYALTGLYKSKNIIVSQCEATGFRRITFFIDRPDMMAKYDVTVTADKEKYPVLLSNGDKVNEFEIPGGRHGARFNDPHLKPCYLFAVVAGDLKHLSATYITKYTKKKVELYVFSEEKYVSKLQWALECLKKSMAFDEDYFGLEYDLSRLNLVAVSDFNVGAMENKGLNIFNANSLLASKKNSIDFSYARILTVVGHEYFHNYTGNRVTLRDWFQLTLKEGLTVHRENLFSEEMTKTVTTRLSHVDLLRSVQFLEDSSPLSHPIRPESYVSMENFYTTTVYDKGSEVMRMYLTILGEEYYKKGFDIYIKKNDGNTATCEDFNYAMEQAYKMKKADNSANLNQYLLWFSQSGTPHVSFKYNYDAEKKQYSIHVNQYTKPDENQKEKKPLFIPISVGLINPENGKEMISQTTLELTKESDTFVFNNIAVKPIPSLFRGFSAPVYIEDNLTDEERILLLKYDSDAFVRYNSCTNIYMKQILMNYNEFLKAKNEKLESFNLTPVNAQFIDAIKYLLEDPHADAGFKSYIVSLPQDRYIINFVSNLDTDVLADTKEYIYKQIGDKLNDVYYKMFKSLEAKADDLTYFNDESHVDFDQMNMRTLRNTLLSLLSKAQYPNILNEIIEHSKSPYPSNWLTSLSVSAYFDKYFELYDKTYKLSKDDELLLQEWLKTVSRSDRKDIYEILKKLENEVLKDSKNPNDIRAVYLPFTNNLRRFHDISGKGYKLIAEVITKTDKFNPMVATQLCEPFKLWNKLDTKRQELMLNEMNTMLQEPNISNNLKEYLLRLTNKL

| Structure (SMILES) | inhibition |
| --- | --- |
| Cc1nn(-c2ccccc2)c(Cl)c1/C=C1\SC(=S)N(C)C1=O | -0.16% |
| COc1ccc(NC(=O)CSc2nnc(-c3ccccc3C)n2N)cc1 | 3.11% |
| OC[C@H]1O[C@@H](n2cnc3c(Nc4ccccc4)ncnc32)[C@H](O)[C@@H]1O | 0.67% |
| COC(=O)c1cc2sccc2n1CC(=O)N(C)c1ccccc1 | 4.58% |
| O=C(COc1ncnc2ccccc12)NCCc1ccccc1 | 1.63% |
| CCn1c(C(=O)N2CCC(C(=O)NCc3cccs3)CC2)cc2sccc21 | 18.2% |
| COc1ccc(C(=O)NC(=S)Nc2ccc(N3CCOCC3)c(Cl)c2)cc1[N+](=O)[O-] | 14.5% |
| COc1ccc(NS(=O)(=O)c2cccs2)c(OC)c1 | 5.44% |
| CC(=O)Nc1ccc(/C(C)=N/NC(=O)c2ccc(F)cc2)cc1 | 7.12% |
| O=C(NC(=S)Nc1ccccc1C(F)(F)F)c1ccccc1F | -0.76% |
| Cc1ccc(C2=NNC(=O)C(c3c[nH]c4ccccc34)C2)cc1 (stereo not given) | 1.55% |
| CC(C)NC(=S)N(C)C1(c2ccccc2Cl)CCCCC1=O (stereo not given) | 2.06% |
| COc1ccc(S(=O)(=O)N2CCC(C(=O)NCCc3ccccc3)CC2)cc1OC | -1.88% |
| Cc1ccc(S(=O)(=O)c2c(N)n(Cc3ccco3)c3nc4ccccc4nc23)cc1 | 24.7% (active) |
| COc1ccc(OC)c(S(=O)(=O)N2CCC(C(=O)NCCc3ccccc3)CC2)c1 | -0.81% |
| CCCCCCCC[n+]1cccc2c3ccccc3ccc21 | 29.8% |
| N=C1/C(=C\c2ccc(-c3cc(Cl)cc(Cl)c3)o2)C(=O)N=C2SC=C(c3ccccc3)N12 | -3.79% |
| CC1=CC2=NC(=O)CC(C)(C(=O)N(CC(=O)NC(C)C)C3CCCC3)N2C=C1 (stereo not given) | 1.08% |
| O=c1c2c(nc3nc(NCc4cccc(Cl)c4)[nH]n13)CCC2 | 9.8% |
| O=C(N/N=C/c1ccc(Sc2ccccn2)o1)c1cc2ccccc2cc1O | 33% |
| CCN1CCN(Cc2cc(=O)oc3ccc(Cl)cc23)CC1 | 1.72% |
| Cc1ccc(C)c2[nH]c(=O)c(CN(Cc3ccco3)S(=O)(=O)c3ccc4c(c3)OCCO4)cc12 | 11.6% |
| COc1ccc(C)cc1-n1nnnc1SC/C(O)=C(\C#N)c1nc2ccccc2[nH]1 | -0.98% |

| Structure (SMILES) | inhibition |
| --- | --- |
| CC(Sc1nc(N)cc(=O)[nH]1)C(=O)Nc1cccc(Cl)c1 (stereo not given) | 14.1% |
| COC(=O)C1=NN(C(=O)c2cccc(Cl)c2)C(O)(C(C)(C)C)C1 (stereo not given) | 33.3% |
| O=C(CCNS(=O)(=O)c1cccc2nsnc12)NCc1ccco1 | 3.34% |
| Cc1ccc(N(C(=O)C2CCC(=O)N2)C2(C(=O)NC3CCCCC3)CCCCC2)cc1 (stereo not given) | 3.72% |
| C=C1c2ccccc2NC(=O)N1c1ccc(C)cc1 | -1.9% |
| Cc1ccc(-c2csc(NC(=O)CSc3nc4ccccc4[nH]3)n2)cc1 | 7.06% |
| Cc1nc2c(c3c1[nH]c1ccccc13)C(O)CC(C)(C)C2 (stereo not given) | 22.4% |
| C=CCNc1ncnc2c1ncn2C1OC(CO)C(O)C1O (stereo not given) | -2.12% |
| NC(=O)CSc1nnc(-c2cccnc2)n1Cc1ccccc1 | -0.97% |
| CN(C)CCNC(=O)NC1CCCCC1 | 4.13% |
| Cn1cnnc1SC1CCCCC1NS(=O)(=O)c1ccccc1 (stereo not given) | -1.9% |
| O=C(COc1ccc(Cl)cc1)NNC(=O)c1cccnc1 | 3.11% |
| CCOC(=O)C(=O)c1c(-c2ccc(C)cc2)nc2ccccn12 | 10.6% |
| C=CCn1c(N)cc(=O)nc1SCC(=O)NC(C)c1ccccc1 (stereo not given) | -2.4% |
| Cc1cc(C)nc(N2CCC(C(=O)NCCc3ccc(F)cc3)CC2)n1 | 3.16% |
| CC(C)C(=O)N1CCC(CN=Cc2c(O)n(C3CCCCC3)c(=O)n(C3CCCCC3)c2=O)CC1 | 27% (active) |
| COc1ccc(C(C(=O)NC2CCCCC2)N(C(=O)c2sc(C)nc2C)c2ccccc2)cc1 (stereo not given) | -2.38% |
| O=C(Nc1ccc(-n2ccnc2P(=O)(O)c2ccccc2)cc1)c1ccccc1Cl | 75.1% (active) |
| NC(=S)N=Nc1c(O)[nH]c2ccccc12 | 23.1% |
| O=C(NCc1ccccc1)c1ccc2c(c1)C(=O)N(Cc1ccncc1)C2=O | -0.3% |
| Cc1c(N=Cc2ccncc2)c(=O)n(-c2ccccc2)n1C | 1.24% |
| CCOC(=O)C1=NN(c2ccccc2)C2=NC(C)=C(C(=O)OC)C(c3ccc(C)cc3)N12 (stereo not given) | 8.08% |
